# Sampled rows, rich in hits. Any-hit rate of the full collection: about 17%.
# DT40 TDP1 CPT: growth inhibition of DT40 Tdp1-/-;hTDP1 cells with camptothecin (screen for TDP1 inhibitors) | chicken DT40 Tdp1-/-;hTDP1 cells + 20 nM CPT, ATP luminescence, 48 h | Potency, µM (titrated, usually from 46.2 µM), for inactives: at the top dose activity change, negative = growth inhibition, actives largely listed as inhibitors | 420,000 tested, 12% active | AID 686979; also: % is scaled to controls: 0 for no effect and ±100 for the full control effect; nearly all actives have a fitted effect of over 55% in size
#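 Cell growth measured by CellTiter-Glo luminescence after a minimum 48 h, 37 C compound exposure with 20 nM CPT in Tdp1-knockout DT40 cells stably expressing hTDP1, seeded 400/well; qHTS titration format.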
# HepG2 viability: counter-screen for TGF-b inhibitors: cytotoxicity in HepG2 cells; HepG2 CAGA-GFP viability, ATP luminescence, 18 h; Potency, µM (series often up to 46.1 µM), for inactives: at the highest dose activity change, negative = cytotoxicity, usual class: cytotoxic; 410,000 tested, 0.76% active
#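 CellTiter-Glo luminescence gave cytotoxicity after 18 hours at 37 degrees C. The cells were HepG2 CAGA-GFP in 1% FBS DMEM, stimulated with 500 pg/mL TGF-beta after compound addition. %Activity was normalised to no-cell wells (complete cell-killing) and DMSO (no toxicity), and curves were fitted and classified.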
# DT40 TDP1 no CPT: qHTS for Inhibitors of human tyrosyl-DNA phosphodiesterase 1 (TDP1): qHTS in cells in absence of CPT; 420,000 tested, 15% active; DT40 Tdp1-/- hTDP1 cells, no CPT, ATP luminescence, 48 h; Potency, µM (series often up to 46.2 µM), for the others: top-dose activity change, negative = growth inhibition, actives largely listed as inhibitors; AID 686978, 2013; also: % is scaled to controls: 0 for no effect and ±100 for the full control effect; nearly all actives have a fitted effect of over 55% in size
#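 Chicken DT40 Tdp1-/- cells stably complemented with human TDP1 were seeded at 400 cells/well with DMSO in place of 20 nM camptothecin. After compound pinning, cells grew at least 48 hr at 37 °C; viability read by CellTiter-Glo luminescence.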
# HT1080 IDH1KD tx: toxicity to HT-1080 IDH1 knockdown cells (counter line) | HT-1080 IDH1 knockdown viability, ATP luminescence, 48 h | 360,000 tested, 2% active | Potency, µM (highest dose often 46.1 µM), without a hit: at the top dose activity, negative = toxicity, usual class: cytotoxic | AID 686971;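 also: 0% = DMSO wells and -100% = cell-free medium wells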
#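 IDH1KD HT-1080 cells, 750/well, RPMI + 5% FBS; compound pinned after 2 h settling; 48 h, 37 °C; CellTiter-Glo luminescence; % activity normalised to DMSO and no-cell wells; curves fitted, classed by r2 and efficacy.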
# TGFb inhibitor: inhibitors of TGF-b signaling. HepG2 CAGA-GFP TGF-b/SMAD3 reporter, GFP fluorescence, 18 h; TGF-beta stimulated, 500 pg/mL final. Potency, µM (doses to about 46.1 µM), for inactives: at the highest dose activity, negative = inhibition, usual class: inhibitors. 410,000 tested, 1.2% active; also: % is scaled to controls: 0 for no effect and ±100 for the full control effect; nearly all actives have a fitted effect of over 65% in size
#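 Read-out: total well GFP (ex488/em500-530) summed from mean per-cell fluorescence. Cells: HEPG2 CAGA-GFP, 1% FBS DMEM, 18 h at 37 degrees C with 500 pg/mL final TGF-beta. Unstimulated wells served as the full-inhibition control; stimulated DMSO wells = 0%.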
# HT1080-NT tox: kills 2HG-producing HT-1080-NT fibrosarcoma cells | Potency, µM (titrated, usually from 46.1 µM), without a hit: at the top dose activity, negative = less viability, actives largely listed as cytotoxic | HT-1080-NT fibrosarcoma viability, CellTiter-Glo ATP luminescence, 48 h | 360,000 tested, 1.6% active;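 also: NT is the 2HG producing partner of a matched IDH1 knockdown line; 0% = DMSO-treated cells and -100% = media-only wells without cells; nearly all actives have a fitted effect of over 55% in size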
#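 Read-out is CellTiter-Glo luminescence after 10 minutes at room temperature, following 48 hours' compound treatment of HT-1080-NT cells (750 cells/well, RPMI, 5% FBS, 37 degrees C).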
# * hit, by the source's call; ? = inconclusive; / = not tested or not shown; [ ] = another dose, or the depositor's remark. Calls follow the shape of the dose curve; as a rule, active = well fitted curve in the direction sought with a large enough effect; inconclusive = small, poorly fitted or top-dose-only effect, or another doubt; inactive = no such curve, though single readings can be large; an effect the other way counts as inactive or inconclusive. Potency is read from the fitted curve at half-maximal effect.
SMILES,DT40 TDP1 CPT,HepG2 viability,DT40 TDP1 no CPT,HT1080 IDH1KD tx,TGFb inhibitor,HT1080-NT tox
COc1cccc(Nc2cc(N3CCOCC3)c3nonc3c2[N+](=O)[O-])c1,20.6µM*,5.0%,18.4µM*,8.4%,1.8%,12.1%
CC(C)(C)c1csc(NNC(=O)c2ccc(Cl)cc2)n1,?,7.6%,?,?,?,-6.8%
O=C(NC(=C(Cl)Cl)S(=O)(=O)c1ccc(Cl)cc1)c1ccccc1,6.51µM*,-38.2%,9.2µM*,?,?,?
COCc1c(C(=O)OC)nnn1-c1ccc(C(F)(F)F)cc1[N+](=O)[O-],18.4µM*,-1.6%,-9.8%,16.3%,0.0%,18.0%
Cc1cccc(N2CCN(C(=O)CN3C(=O)COc4ccc(S(=O)(=O)N5CCCC5)cc43)CC2C)c1 (centres undefined),/,-28.7%,/,/,-21.8%,/
CCOC(=O)N1CCN(S(=O)(=O)c2ccc(OC)c(Cl)c2Cl)CC1,?,0.4%,13µM*,-7.9%,-11.2%,-8.8%
Cc1ccccc1NC(=O)c1ccc(OCc2c(C)noc2C)cc1,?,-1.0%,?,-0.9%,?,-0.1%
COc1ccc(OC)c(-c2cc(C(=O)Nc3cccc(Cl)c3C)no2)c1,-16.5%,-38.1%,-28.4%,/,2.5%,/
Cc1sc2nc(COC(=O)c3ccc(Cl)c(N)c3)[nH]c(=O)c2c1C,16.4µM*,4.7%,7.31µM*,8.9%,-11.9%,11.3%
Cc1ccc(S(=O)(=O)c2cc3c(=O)n4cccc(C)c4nc3n(CC3CCCO3)c2=N)cc1C (centres undefined),5.8µM*,-19.8%,6.51µM*,-0.8%,-0.5%,-3.2%
O=C(Nc1nccs1)C(Br)C(Br)c1ccccc1 (centres undefined),10.3µM*,-21.9%,20.6µM*,?,0.0%,-4.5%
COc1ccc(CNc2ccc(C)c(C)c2)cc1,0.3%,18.3%,-1.6%,11.3%,-5.4%,6.0%
CN(C)CCCN(C(=O)c1ccc(S(=O)(=O)N(C)C)cc1)c1nc2cc3c(cc2s1)OCO3,?,-9.6%,?,-12.0%,3.4%,-18.5%
C#CCOCCOCCOCCNc1nc(N2CCN(C(=O)[C@H](Cc3cc4ccccc4[nH]3)n3cc([C@@H](N)CC(C)C)nn3)CC2)nc(N2CCN(C(=O)[C@H](Cc3cc4ccccc4[nH]3)n3cc([C@@H](N)CC(C)C)nn3)CC2)n1,?,-2.1%,?,-3.7%,-23.5%,22.8%
Clc1ccc(/C=N/N2CCN(Cc3ccccc3Cl)CC2)cc1,-0.6%,-32.7%,?,14.1%,-28.1%,3.6%
COC(=O)[C@H]1[C@H]2C[C@@H]3c4[nH]c5ccccc5c4CCN3C[C@H]2C[C@@H](OC(=O)c2cc(OC)c(OC)c(OC)c2)[C@@H]1OC,1.06µM*,/,15µM*,/,/,/
O=C(Nc1ccc(F)cc1)N1CCCN(c2nccc(C(F)(F)F)n2)CC1,-27.5%,6.2%,?,-4.5%,-6.6%,-20.4%
O=c1c(-c2cccs2)nc2cnc(N3CCNCC3)nc2n1C1CC1,?,/,20.6µM*,/,/,/
O=C(NC1CC1)C1CCN(c2ncccn2)CC1,-0.1%,-16.3%,4.5%,10.2%,4.3%,-1.0%
COc1ccccc1N1CCN(C(=O)c2cc(-c3cccc(Cl)c3)on2)CC1,?,8.0%,12.6µM*,10.1%,3.5%,8.4%
CC(C)CCc1noc(CN2CCN(c3ccc(Cl)cn3)CC2)n1,-14.2%,0.0%,1.5%,9.1%,-1.7%,1.1%
CC(=O)c1cccc(-c2ccnc3c2CC(C(=O)Nc2cccc(Oc4ccccc4)c2)O3)c1 (centres undefined),?,-13.3%,?,-4.3%,-0.6%,-19.5%
COc1ccc(C)cc1NC(=O)COC(=O)Cc1c[nH]c2ccccc12,-5.7%,0.3%,-18.6%,2.9%,-6.1%,-2.3%
COc1ccc(NS(=O)(=O)c2ccc3[nH]c4c(c3c2)CCCC4)c(OC)c1,20.6µM*,-18.2%,20.6µM*,/,?,/
CCCCCC(O)(c1ccccc1)C(CN1CCOCC1)c1ccccc1 (centres undefined),?,-24.3%,?,9.2%,?,3.9%
SMILES,DT40 TDP1 CPT,HepG2 viability,DT40 TDP1 no CPT,HT1080 IDH1KD tx,TGFb inhibitor,HT1080-NT tox
COc1ccc(C(=O)C2CCCN(C(=O)c3cc(C)nc(C)n3)C2)cc1OC (centres undefined),-16.0%,-5.8%,-15.9%,2.5%,8.9%,-3.7%
O=[N+]([O-])c1c(Nc2ccccc2O)cc(N2CCOCC2)c2nonc12,16.4µM*,-18.4%,14.6µM*,?,?,-18.0%
Cc1cc(C(=O)CSc2nnc(NCc3ccccc3)s2)c(C)n1C,10.3µM*,-6.0%,13µM*,?,-7.2%,14.6µM*
CN1CCN(c2ncc3nc(-c4ccccc4)c(=O)n(C4CC4)c3n2)CC1,20.6µM*,/,?,/,/,/
c1ccc(CNc2ncnc3ccc(-c4cccnc4)cc23)cc1,14.6µM*,/,16.4µM*,/,/,/
CCOC(=O)c1cnc(SC)nc1Sc1cc(Cl)ccc1Cl,20.6µM*,11.0%,18.4µM*,14.5%,5.4%,17.5%
Cc1ccc(-c2c(CN3CCN(c4cc(Cl)ccc4C)CC3)csc2C)cc1,16.4µM*,-15.9%,?,/,?,/
CCOC(=O)c1c(NC(=O)c2ccc(S(=O)(=O)N(C)C3CCCCC3)cc2)sc2c1CCN(C(C)C)C2,11.6µM*,-19.5%,7.31µM*,/,99.4%,/
COc1ccc(C(=O)c2coc3ccc(O)c(CN4CCCC4)c23)cc1,?,-26.3%,?,-4.1%,-9.8%,-11.8%
N#CC1=C(Nc2ccccc2Cl)SC(c2ccncc2)NC1=O (centres undefined),-20.0%,3.5%,2.2%,23.9%,-14.3%,16.3%
Cc1ccc(C)c(NC(=O)CCc2nc(-c3ccc(C(C)(C)C)cc3)no2)c1,23.1µM*,-41.0%,16.4µM*,/,?,/
COc1cccc(-c2nnc(SCC(=O)N3CCOCC3)o2)c1,-20.0%,-0.1%,-23.1%,8.0%[9.24 µM],-1.6%,3.0%
Cc1cccc(CSc2nnnn2-c2ccccc2)c1,?,-17.0%,-20.4%,-2.9%,-1.0%,-4.4%
CCOC(=O)c1c(C)c(-c2ccccc2)n(CC(=O)Nc2cccc(C)c2C)c1C,13µM*,1.9%,14.6µM*,/,0.5%,/
CC(C)Oc1ccc(C(=O)Nc2ccc3oc(-c4ccncc4)nc3c2)cc1,-18.9%,-20.8%,-12.3%,/,-8.7%,/
FC(F)(F)Oc1ccccc1C(c1nnnn1-c1ccc2c(c1)OCCO2)N1CCN(C/C=C/c2ccccc2)CC1 (centres undefined),?,-6.0%,14.6µM*,-21.4%,?,-25.2%

# Compound activity deposited in PubChem by National Center for Advancing Translational Sciences (NCATS).
